Screening results from PubChem.
An excerpt weighted towards active compounds, which were near 2.4% of everything screened.
D2 ag-1: agonists of human D2 dopamine receptor (beta-arrestin); P14416; actives 0.084% (n = 360,000); DiscoveRx PathHunter D2 beta-arrestin, luminescence, 90 min; 100% = 57 uM dopamine signal; AID 624465; activation, % (test concentration not listed); in the data active means activation above about 40%; inconclusive means between about 15% and that limit
Target sequence (P14416 whole entry, looked up): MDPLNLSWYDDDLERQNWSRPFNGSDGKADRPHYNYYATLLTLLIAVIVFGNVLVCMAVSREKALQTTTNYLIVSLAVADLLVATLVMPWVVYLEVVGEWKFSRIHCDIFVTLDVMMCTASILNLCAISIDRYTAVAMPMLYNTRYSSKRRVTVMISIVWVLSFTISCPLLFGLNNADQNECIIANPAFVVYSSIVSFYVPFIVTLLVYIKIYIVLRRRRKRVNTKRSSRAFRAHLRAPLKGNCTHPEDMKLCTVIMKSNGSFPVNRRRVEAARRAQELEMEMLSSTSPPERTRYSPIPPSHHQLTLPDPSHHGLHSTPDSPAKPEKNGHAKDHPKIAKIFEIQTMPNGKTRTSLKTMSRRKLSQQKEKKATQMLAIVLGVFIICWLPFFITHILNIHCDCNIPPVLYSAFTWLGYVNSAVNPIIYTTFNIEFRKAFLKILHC
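DiscoveRx PathHunter D2 beta-arrestin cells (2,100/well) attached overnight, then compound-stimulated 90 min at 37 C in HBSS/10 mM HEPES/0.1% Tween-20 buffer; beta-galactosidase complementation read by luminescence after 1 h at ambient temperature. Dopamine 57 uM final (EC100) as control.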
D2 PAM-1: human D2 receptor positive allosteric modulation; potentiation, % (concentration not given with the values); DiscoveRx D2 beta-arrestin cells, luminescence, 90 min; 100% = 57 uM dopamine signal; actives 0.23% (n = 360,000); in the data active means potentiation above about 50%; inconclusive means mostly about 30% to 49%
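D2 cells co-treated with compound plus 50 nM dopamine (EC20) for 90 min at 37 deg C to detect potentiation. Beta-arrestin recruitment was read as enzyme-fragment luminescence after 1 h at ambient temperature. Full response was set by 57 uM dopamine.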
D2 antag: D2 dopamine receptor (human) antagonism; P14416; HEK293 TREx D2 cells, calcium flux, dopamine EC80; inhibition, % at 10 µM; actives 2% (n = 340,000); in the data active means inhibition above about 30%; inactive means below that, where a call was filed; further: 0% is about no effect
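Calcium flux kinetic readout in an inducible HEK293 TREx D2 line plated overnight at 30 C. After 180 s compound exposure, an EC80 dopamine challenge follows with another 180 s kinetic read to detect antagonism.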
D2 PAM-2: positively modulates the human D2 dopamine receptor allosterically. P14416. HEK293 T-REx D2, calcium flux, EC20 dopamine potentiation. potentiation, % at 10 µM. actives 0.34% (n = 340,000). AID 485347;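 active means potentiation over 3 SD above the plate norm, cut at about 30% in these data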; further: 0% is about no effect
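Using a no-wash calcium dye in inducible, force-coupled HEK293 Trex cells expressing D2, we tracked fluorescence each second for 180 s after compound, then for 180 s after EC20 dopamine to detect augmented signalling.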
D2 ag-2: agonists of human D2 dopamine receptor; P14416; activation, % at 2 µM; actives 0.53% (n = 340,000); AID 485358; HEK293 T-REx D2 cells, calcium flux agonist mode;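 active means activation over 3 SD above normal in the single-dose calcium agonist read, cut at about 30% in these data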; further: 0% is about no effect
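Calcium-flux readout, 1 cycle/sec over 180 s following compound pin transfer, in inducible HEK293 Trex D2 cells (force-coupled); dopamine controls included. Positive calcium responses during this window marked compounds as potential agonists.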
Active calls of the source: *; ? = inconclusive; / = not tested or not shown.

SMILES | D2 ag-1 | D2 PAM-1 | D2 antag | D2 PAM-2 | D2 ag-2
c1ccc(-c2ccccc2OCCN2CCCC2)cc1 | 5 | -25 | 82* | -22 | 0
CCN(CC)c1nc2ccccc2nc1C(=O)Nc1cc(OC)c(OC)c(OC)c1 | / | / | / | / | 0
CC(C)(C)c1ccc(C(=O)NC2CCN(Cc3ccccc3)CC2)cc1 | -3 | -35 | 54* | -21 | 1
Cc1ccc(N=C(NO)c2nonc2N)c(C)c1 | 0 | -2 | 9 | -4 | 1
COc1cc(Cl)c(C)cc1NC(=O)CCn1c(=O)c2cccn2c2cccnc21 | / | / | / | 3 | -2
O=C(c1ccc([N+](=O)[O-])cc1)N1CCN(c2cccc3[nH]ccc23)CC1 | -2 | -15 | -1 | -9 | 15
C=CCc1ccc(OCCOCCN(C)C)c(OC)c1 | 0 | -26 | 5 | 31* | 0
Cc1ccc([N+](=O)[O-])cc1NC(=O)CN(C1CCCCC1)S(=O)(=O)c1ccc(Cl)cc1 | -1 | -37 | 53* | -18 | 0
Cc1cc(C)cc(-n2c(SCC(=O)N3CCCCCC3)nc3c([nH]c4ccccc43)c2=O)c1 | / | / | / | -3 | 1
O=C(O)c1cccc(-n2c(/C=C/c3cccc([N+](=O)[O-])c3)nc3ccccc3c2=O)c1 | -2 | 1 | 11 | 10 | 0
CCN(CC)CCn1c(NCc2ccc(OC)cc2)nc2ccccc21 | -3 | -30 | 75* | -38 | 0
NS(=O)(=O)c1ccc(NC(=S)Nc2ccn(Cc3cccc4ccccc34)n2)cc1 | -3 | -6 | 42* | -19 | 0
COc1ccccc1C(=O)NC(=S)Nc1cccnc1Cl | -1 | 0 | 1 | -6 | 0
O=c1[nH]c(Nc2ccc3c(c2)OCCO3)nnc1Cc1ccc(Cl)cc1 | -1 | -4 | 33* | 2 | 0
O=C(NCc1ccncc1)c1cn(-c2ccccc2)nc1-c1cccnc1 | -2 | 23 | 14 | -16 | -1
C=CCc1cc(Cl)ccc1OCCN(C)C | -1 | -14 | 53* | -15 | 1
CC(C)CCNC(=O)Nc1cc(C(=O)NCc2cccc(F)c2)ccc1N1CCCC1 | / | / | / | -7 | 1
CN(C)CC(O)COc1cccc(OCC(O)CN(C)C)c1 (stereo not given) | -3 | -4 | 55* | -5 | 0
Cc1ccc(Cl)cc1N1CCN(C(=O)c2cc(S(=O)(=O)N3CCCC3)c[nH]2)CC1 | / | / | / | -9 | 0
Cc1[nH]n2c(=O)c3c(nc2c1-c1ccc(F)cc1)CCCC3 | -6 | -17 | 36* | -22 | -1
CCCNC(=O)C(CC)NC(=O)c1ccc(C#N)cc1 (stereo not given) | 0 | 0 | -4 | -2 | 1
COc1cc(N)c(Cl)cc1C(=O)N[C@H]1CCN(CCCOc2ccc(F)cc2)C[C@H]1OC | -4 | -24 | -15 | -13 | 1
CCN(CC)C(=O)N1CCN(C)CC1 | -2 | -1 | 32* | 9 | 1
O=C(Nc1nc2ccccc2n1CCN1CCCCC1)C1CCCCC1 | -1 | -10 | 42* | -19 | -1
COc1ccc(CCNC(=O)CSCc2nc(-c3ccc(OC)c(OC)c3)oc2C)cc1OC | / | / | / | -6 | -2
SMILES | D2 ag-1 | D2 PAM-1 | D2 antag | D2 PAM-2 | D2 ag-2
O=C(COc1ccccc1Cl)Nc1ccccc1C(=O)Nc1cccc(C(=O)O)c1 | -1 | -4 | 31* | -1 | 0
CN(C)CCCNc1oc(-c2ccccc2Cl)nc1S(=O)(=O)c1ccccc1 | -2 | -2 | 86* | -31 | 1
COc1ccc(CN2CCC[C@]3(N[C@H](c4ccc(C)cc4)[C@@H]4C(=O)N(C)C(=O)[C@@H]43)C2=O)cc1 | -9 | -3 | / | / | /
CCCOC(=O)c1cccc(NC(=O)COc2ccc([N+](=O)[O-])cc2)c1 | -3 | -20 | 33* | -22 | -1
O=C(CCc1nc2ccccc2c(=O)[nH]1)Nc1cc(Cl)ccc1N1CCCCC1 | -5 | -5 | 43* | -6 | 0
COc1ccc(-n2nnnc2SCC(=O)c2ccc3c(c2)OCCO3)cc1 | -4 | -4 | -4 | 34* | 0
CCOc1cc(C)c(Cl)cc1S(=O)(=O)N(C)C | 0 | -3 | 49* | 7 | 0
CN(C)c1nc2n(c(=O)n1)C(C#N)CS2 (stereo not given) | -1 | 2 | 33* | 6 | 0
Cc1ccc(C)c(NC(=O)CCCn2c(C)c3cnn(-c4ccccc4)c(=O)c3c2C)c1 | / | / | / | / | 1
COc1ccc([N+](=O)[O-])cc1NC(=O)Cn1ccsc1=N | 4 | -44 | 31* | -19 | 1
CC1CCN(CCOc2cccc(Br)c2)CC1 | -2 | -17 | 98* | -28 | 29
N/C(=N\c1nc2c(c(=O)[nH]1)CCC2)Nc1ccccc1 | 2 | -1 | 30* | -5 | 0
CCOC(=O)N1CCC(NCCNC(=O)c2ccc(Cl)cc2)CC1 | 0 | -29 | 59* | -26 | 0
CNc1oc(-c2cccs2)nc1C#N | 0 | 9 | / | / | /
Cc1cc(NC(=O)CCSc2nc(-c3ccco3)cc(C(F)(F)F)n2)no1 | -3 | 0 | -15 | 1 | -1
Cc1c(-c2nnc(SCC(=O)Nc3ccccc3F)o2)nnn1-c1ccc(F)cc1 | / | / | / | 13 | 2
Cc1cccc(NC(=O)CCCCCN2C(=O)c3ccccc3C2=O)n1 | 0 | -3 | 35* | 1 | -1
Cc1ccc(NC(=O)C2C3C=CC4(O3)C2C(=O)N(CCCN2CCOCC2)C4C(=O)NC2CCCCC2)cc1Cl (stereo not given) | 5 | -8 | 31* | 2 | 1
CCOC(=O)c1c(C)[nH]c(C)c1S(=O)(=O)N1CCC(C(=O)Nc2ccc(F)cc2F)CC1 | / | / | / | -10 | 0
CC(C)Cn1nc(C(=O)NCc2ccccc2CN2CCCC2)c2ccccc2c1=O | -1 | -32 | 45* | -30 | 0
Cc1ccc(S(=O)(=O)c2nnn3c2nc(N2CCOCC2)c2sccc23)cc1C | / | / | / | 2 | 1
CCOC(=O)c1cc(S(=O)(=O)Nc2ccc(OC(F)(F)F)cc2)[nH]n1 | / | / | / | 15 | /
CCOC(=O)CNC(=O)N1[C@H](c2cccs2)[C@@H](C)C(=O)[C@@H](C)[C@@H]1c1cccs1 | / | / | / | -11 | 0
COc1ccc(NC(=O)c2nnn(CC(=O)Nc3cccc(C)c3C)c2N)c(OC)c1 | / | / | / | / | 1
Cc1oc(-c2cccs2)nc1CN1CCN(C(C)C)C(CCO)C1 (stereo not given) | -1 | -9 | 2 | -4 | 1
CCCC(=O)Nc1ccc(OCC(=O)OC)cc1 | 1 | -8 | 16 | -2 | 1
COc1ccc2nc(SCc3cccnc3)c(C#N)cc2c1 | -2 | 6 | 2 | -1 | 0
O=C(NCCc1csc(-c2ccc(F)cc2)n1)c1cccs1 | / | / | / | 4 | 0
